Inconclusive results are not listed. The source made the active and inactive calls. Unless noted, calls follow the shape of the dose curve; as a rule, active = well fitted curve in the direction sought with a large enough effect in the repeat runs; inconclusive = weak or mixed curves; inactive = no such curve, though single readings can be large; an effect the other way counts as inactive or inconclusive.
Experiments:
[1] = A CellTox Green Cytotoxicity Assay to monitor cytotoxicity in HEK293 cells - 32 hour (AID 1224881); also: nearly all actives have a fitted effect of over 40% in size
Method in brief: (§1)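 HEK293 cells premixed with CellTox Green dye were seeded at 600 cells/well and left 5 h at 37 C/5% CO2 before pin transfer of 23 nL compound in DMSO. Fluorescence from dye bound to dead-cell DNA was read during 40 h treatment.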

[2] = A CellTox Green Cytotoxicity Assay to monitor cytotoxicity in HepG2 cells - 0 hour (AID 1224882); also: nearly all actives have a fitted effect of over 35% in size
Method in brief: (§2)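 HepG2 cells were seeded together with the CellTox Green dye at 600 cells/well, left 5 h at 37 C/5% CO2, then given compounds in DMSO. Fluorescence from dye bound to dead-cell DNA was read repeatedly over 40 h of treatment at 37 C.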

[3] = A CellTox Green Cytotoxicity Assay to monitor cytotoxicity in HepG2 cells - 32 hour (AID 1224883); also: nearly all actives have a fitted effect of over 50% in size
Method in brief: as §2

[4] = A CellTox Green Cytotoxicity Assay to monitor cytotoxicity in HEK293 cells - 8 hour (AID 1224884); also: nearly all actives have a fitted effect of over 35% in size
Method in brief: as §1

[5] = qHTS RealTime-Glo MT Cell Viability Assay in HepG2 cells - 16 hour (AID 1224885); also: nearly all actives have a fitted effect of over 50% in size
Method in brief: (§3)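 HepG2 suspension premixed with RealTime-Glo reagents is plated at 600 cells per well and left 5 h at 37 C/5% CO2. Compounds in DMSO then go in, and bioluminescence reflecting viable cell number is recorded over 40 h.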

[6] = qHTS RealTime-Glo MT Cell Viability Assay in HEK293 cells - 24 hour (AID 1224886); also: top concentration of the series differs between compounds; nearly all actives have a fitted effect of over 50% in size
Method in brief: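 Reads taken at 0, 8, 16, 24, 32 and 40 h from the same wells. HEK293 cells (600/well) carried RealTime-Glo reagents from seeding, with compound added after a 5 h settle at 37 C.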

[7] = qHTS RealTime-Glo MT Cell Viability Assay in HEK293 cells - 8 hour (AID 1224887); also: top concentration of the series differs between compounds; nearly all actives have a fitted effect of over 50% in size
Method in brief: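 HEK293 cells mixed with RealTime-Glo reagents (NanoLuc plus cell-permeant prosubstrate) at 600 cells/well, preincubated 5 h at 37 C/5% CO2, then given 23 nL compound in DMSO. Nonlytic luminescence from viable cells was read at 0, 8, 16, 24, 32 and 40 h.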

[8] = A CellTox Green Cytotoxicity Assay to monitor cytotoxicity in HEK293 cells - 16 hour (AID 1224888); also: nearly all actives have a fitted effect of over 35% in size
Method in brief: as §1

[9] = qHTS RealTime-Glo MT Cell Viability Assay in HepG2 cells - 0 hour (AID 1224889); also: nearly all actives have a fitted effect of over 50% in size
Method in brief: as §3

[10] = A CellTox Green Cytotoxicity Assay to monitor cytotoxicity in HepG2 cells - 8 hour (AID 1224890); also: nearly all actives have a fitted effect of over 45% in size
Method in brief: as §2

[11] = qHTS assay to identify small molecule antagonists of the estrogen receptor alpha (ER-alpha) signaling pathway using the BG1 cell line in the presence of 0.1 nM 17-beta-estradiol - cell viability counter screen (AID 1259241); also: nearly all actives have a fitted effect of over 40% in size
Method in brief: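 Viability in VM7Luc4E2 cells after 22 hr compound exposure under 0.1 nM 17beta-estradiol stimulation, by CellTiter-Fluor.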

[12] = qHTS assay to identify small molecule antagonists of the androgen receptor (AR) signaling pathway using the MDA cell line in the presence of 0.5 nM R1881 - cell viability counter screen (AID 1259242); also: nearly all actives have a fitted effect of over 45% in size
Method in brief: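 MDA-kb2 cells (human breast carcinoma, stably carrying MMTV-luciferase reporter) were exposed to compounds with 0.5 nM R1881 (final) for 16 hr at 37C, 0% CO2; viability then read as live-cell protease fluorescence (CellTiter-Fluor, 30 min) in the same wells.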

[13] = target: Estrogen receptor (Homo sapiens) (UniProt P03372); experiment: qHTS assay to identify small molecule antagonists of the estrogen receptor alpha (ER-alpha) signaling pathway using the BG1 cell line in the presence of 0.1 nM 17-beta-estradiol (AID 1259244); also: nearly all actives have a fitted effect of over 50% in size
Method in brief: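 VM7Luc4E2 cells (endogenous full-length ER-alpha, stable 4xERE-luciferase) were grown 5 days in phenol red-free medium with charcoal-stripped FBS, then exposed 22 h at 37C to compounds plus 0.1 nM (final) 17beta-estradiol; ONE-Glo luminescence read-out.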

[14] = qHTS assay to identify small molecule phospholipidosis (PLD) inducers (AID 1259344; active = well fitted curve in the direction sought with a large enough effect; an effect the other way counts as inactive or inconclusive)
Method in brief: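 HepG2 cells on collagen I, attached 4 h at 37 C, were co-treated with compound and LipidTOX Red dye for 24 h at 37 C, then fixed with paraformaldehyde plus Hoechst 33342 and imaged by high-content microscopy for phospholipid accumulation.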

[15] = qHTS assay to identify small molecule HDAC inhibitors (AID 1259364); also: top concentration of the series differs between compounds; nearly all actives have a fitted effect of over 45% in size
Method in brief: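 Wild-type HCT-116 cells were plated overnight, exposed to compounds for 2 h at 37 °C, then given HDAC-Glo class I/II luminogenic reagent for 30 min at room temperature before luminescence was read.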

[16] = qHTS assay to identify small molecule HDAC inhibitors - cell viability counter screen (AID 1259365)
Method in brief: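 Cytotoxicity was gauged in wild-type HCT-116 cells after a brief 2hr treatment with DMSO-dissolved compounds at 37C and 5% CO2, using CellTiter-Glo luminescence developed for 30min at room temperature.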

[17] = qHTS assay to identify small molecule agonists of the sonic hedgehog signaling (Shh) pathway - cell viability counter screen (AID 1259366); also: nearly all actives have a fitted effect of over 50% in size
Method in brief: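 Stable Gli1-Luc NIH/3T3 clone, 2,000 cells/well. Compound exposure 24hr at 37C. Read-out: CellTiter-Fluor fluorescence.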

[18] = qHTS assay to identify small molecule antagonists of the sonic hedgehog signaling (Shh) pathway - cell viability counter screen (AID 1259367); also: nearly all actives have a fitted effect of over 55% in size
Method in brief: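 NIH/3T3-derived Gli1-Luc reporter cells (2,000 per well) rested 4 hr at 37 C, then received DMSO compounds plus conditioned medium. After 23 hr of treatment, CellTiter-Fluor was added for 1 hr at 37C and fluorescence read.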

[19] = qHTS assay to identify small molecule agonists of the sonic hedgehog signaling (Shh) pathway (AID 1259368; calls by dose curve; also: series mostly up to about 92 µM; nearly all actives have a fitted effect of over 15% in size)
Method in brief: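 NIH/3T3-derived 3T3Gli1-Luc cells carrying a stably integrated Gli1 response element–firefly luciferase reporter were plated, left 4 hr at 37 C, then given compounds in DMSO for 24 hr. Luminescence was read 30 min after adding luciferase reagent.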

[20] = target: Androgen receptor (Homo sapiens) (UniProt P10275); experiment: qHTS assay to identify small molecule antagonists of the androgen receptor (AR) signaling pathway using the MDA cell line in the presence of 0.5 nM R1881 (AID 1259243); also: nearly all actives have a fitted effect of over 50% in size
Method in brief: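 MDA-kb2 human breast carcinoma cells carrying an MMTV-luciferase reporter (AR- and GR-responsive) were plated, rested 5 hr at 37C, dosed with compounds, then stimulated with 0.5 nM R1881 (final) for 16 hr; luminescence was read after ONE-Glo.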
% is scaled to controls: 0 for no effect and ±100 for the full control effect.

Chain of Estrogen receptor (Homo sapiens) (P03372 whole entry, looked up): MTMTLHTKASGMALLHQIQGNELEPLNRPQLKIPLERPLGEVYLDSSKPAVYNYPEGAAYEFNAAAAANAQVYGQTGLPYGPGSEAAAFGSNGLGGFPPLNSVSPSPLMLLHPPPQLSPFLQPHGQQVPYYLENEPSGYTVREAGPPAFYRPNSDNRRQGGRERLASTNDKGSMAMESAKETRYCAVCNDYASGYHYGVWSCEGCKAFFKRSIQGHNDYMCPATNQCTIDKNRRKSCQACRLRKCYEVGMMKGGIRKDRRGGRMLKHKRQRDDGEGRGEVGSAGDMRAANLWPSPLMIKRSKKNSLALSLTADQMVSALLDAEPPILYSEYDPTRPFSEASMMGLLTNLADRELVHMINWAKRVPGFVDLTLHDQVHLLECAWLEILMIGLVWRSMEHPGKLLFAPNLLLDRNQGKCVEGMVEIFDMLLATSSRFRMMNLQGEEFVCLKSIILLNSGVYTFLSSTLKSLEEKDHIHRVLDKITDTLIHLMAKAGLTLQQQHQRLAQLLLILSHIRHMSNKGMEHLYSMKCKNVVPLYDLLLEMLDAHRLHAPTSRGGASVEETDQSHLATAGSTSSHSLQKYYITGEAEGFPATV
Chain of Androgen receptor (Homo sapiens) (P10275 whole entry, looked up): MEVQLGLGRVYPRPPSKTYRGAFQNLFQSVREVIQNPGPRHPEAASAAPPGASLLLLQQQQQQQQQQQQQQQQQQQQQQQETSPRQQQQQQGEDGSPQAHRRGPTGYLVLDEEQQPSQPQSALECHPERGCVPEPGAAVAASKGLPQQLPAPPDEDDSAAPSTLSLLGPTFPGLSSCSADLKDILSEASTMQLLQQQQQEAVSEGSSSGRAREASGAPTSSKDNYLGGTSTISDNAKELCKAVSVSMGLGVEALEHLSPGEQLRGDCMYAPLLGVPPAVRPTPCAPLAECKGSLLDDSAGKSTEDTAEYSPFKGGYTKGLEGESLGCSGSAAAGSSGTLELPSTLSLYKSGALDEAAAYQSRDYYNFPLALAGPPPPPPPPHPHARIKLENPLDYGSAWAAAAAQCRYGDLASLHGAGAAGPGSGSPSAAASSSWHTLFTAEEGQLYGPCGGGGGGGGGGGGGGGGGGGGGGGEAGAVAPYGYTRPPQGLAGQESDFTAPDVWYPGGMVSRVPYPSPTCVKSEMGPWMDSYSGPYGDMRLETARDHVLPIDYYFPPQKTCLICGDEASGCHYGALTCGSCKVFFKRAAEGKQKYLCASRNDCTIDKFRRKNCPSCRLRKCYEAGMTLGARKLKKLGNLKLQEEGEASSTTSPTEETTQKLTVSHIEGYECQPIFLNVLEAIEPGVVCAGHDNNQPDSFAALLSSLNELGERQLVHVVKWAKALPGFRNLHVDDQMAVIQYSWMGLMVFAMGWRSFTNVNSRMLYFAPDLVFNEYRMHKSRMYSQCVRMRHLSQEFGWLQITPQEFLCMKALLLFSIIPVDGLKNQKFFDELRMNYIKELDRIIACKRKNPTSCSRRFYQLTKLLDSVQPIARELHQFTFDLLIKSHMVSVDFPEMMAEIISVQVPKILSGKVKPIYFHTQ

Cc1cccn2c(=O)c(-c3nnn[nH]3)cnc12
inactive: Potency [1] | cytotoxicity [2] 0.312% [at 15.8 µM] | cytotoxicity increase [3] 2.82% [at 15.8 µM] | cytotoxicity increase [4] 9.95% [at 15.8 µM] | activity change, negative = cytotoxic [5] -6.35% [at 15.8 µM] | activity change, negative = cytotoxicity [6] 2.84% [at 15.8 µM] | activity change, negative = cytotoxicity [7] -0.563% [at 15.8 µM] | activity change [8] 17.3% [at 15.8 µM, active compounds read high] | activity change, negative = cytotoxicity [9] -3.79% [at 15.8 µM] | cytotoxicity increase [10] 3.76% [at 15.8 µM] | activity change, negative = cytotoxicity [11] 2.88% [at 19 µM] | viability change, negative = cytotoxic [12] 3.32% [at 19 µM] | activity change, negative = inhibition [13] 3.45% [at 19 µM] | Potency [14] | activity change, negative = inhibition [15] -1.21% [at 19 µM] | activity change, negative = cytotoxicity [16] -4.27% [at 19 µM] | viability change, negative = cytotoxic [17] 4.51% [at 19 µM] | Potency [18] | activity change [19] 0.228% [at 18.9 µM]

Cc1ccc(=O)n(-c2ccccc2)c1
inactive: Potency [1] | Potency [2] | Potency [3] | Potency [4] | Potency [5] | Potency [6] | Potency [7] | Potency [8] | Potency [9] | Potency [10] | outcome [11] | Potency [12] | outcome [13] | Potency [14] | Potency [15] | outcome [16] | Potency [17] | Potency [18] | outcome [19]

O=C(O)COc1nn(Cc2ccccc2)c2ccccc12
inactive: Potency [1] | Potency [2] | Potency [3] | Potency [4] | Potency [5] | Potency [6] | Potency [7] | Potency [8] | Potency [9] | Potency [10] | outcome [11] | Potency [12] | Potency [20] | outcome [13] | Potency [14] | Potency [15] | outcome [16] | Potency [18]

CCOC(C)(C)C
inactive: Potency [1] | Potency [2] | Potency [3] | Potency [4] | Potency [5] | Potency [6] | Potency [7] | Potency [8] | Potency [9] | Potency [10] | outcome [11] | Potency [12] | outcome [13] | outcome [16] | Potency [18] | outcome [19]

Cc1c(NC(C)C)c(=O)n(-c2ccccc2)n1C
inactive: Potency [1] | Potency [2] | Potency [3] | Potency [4] | Potency [5] | Potency [6] | Potency [7] | Potency [8] | Potency [9] | Potency [10] | outcome [11] | Potency [12] | outcome [13] | Potency [14] | outcome [16] | Potency [17] | Potency [18] | outcome [19]

COC(=O)[C@@H](N)Cc1ccc(O)c(O)c1
inactive: Potency [1] | Potency [2] | Potency [3] | Potency [4] | Potency [5] | Potency [6] | Potency [7] | Potency [8] | Potency [9] | Potency [10] | outcome [11] | Potency [12] | Potency [20] | Potency [14] | Potency [15] | outcome [16] | Potency [17] | Potency [18]

Nc1cc(=O)[nH]c(N)n1
inactive: Potency [1] | Potency [2] | Potency [3] | Potency [4] | Potency [5] | Potency [6] | Potency [7] | Potency [8] | Potency [9] | Potency [10] | outcome [11] | Potency [12] | outcome [13] | PLD induction [14] 1.63% [at 7.66 µM] | outcome [16] | Potency [17]

CC[N+](C)(C)c1cccc(O)c1
inactive: Potency [1] | Potency [2] | Potency [3] | Potency [4] | Potency [5] | Potency [6] | Potency [7] | Potency [8] | Potency [9] | Potency [10] | outcome [11] | Potency [12] | Potency [14] | Potency [15] | outcome [16] | outcome [19]

c1cnc(N2CCN(Cc3ccc4c(c3)OCO4)CC2)nc1
inactive: Potency [1] | Potency [2] | Potency [3] | Potency [4] | Potency [5] | Potency [6] | Potency [7] | Potency [8] | Potency [9] | Potency [10] | outcome [11] | Potency [12] | outcome [13] | Potency [14] | outcome [16] | Potency [17] | Potency [18] | outcome [19]

CCSC(=O)N(CC(C)C)CC(C)C
inactive: Potency [1] | Potency [2] | Potency [3] | Potency [4] | Potency [5] | Potency [6] | Potency [7] | Potency [8] | Potency [9] | Potency [10] | outcome [11] | Potency [12] | Potency [20] | outcome [13] | Potency [15] | outcome [16] | Potency [18] | outcome [19]

NC(=O)Nc1ccccc1
inactive: Potency [1] | Potency [2] | Potency [3] | Potency [4] | Potency [5] | Potency [6] | Potency [7] | Potency [8] | Potency [9] | Potency [10] | outcome [11] | Potency [12] | outcome [13] | Potency [15] | outcome [16] | outcome [19]

CCC=O
inactive: Potency [1] | Potency [2] | Potency [3] | Potency [4] | Potency [5] | Potency [6] | Potency [7] | Potency [8] | Potency [9] | Potency [10] | outcome [11] | Potency [12] | outcome [13] | outcome [16] | Potency [17] | outcome [19]

Nc1c2c(nc3ccccc13)CCCC2O (stereo not given)
inactive: Potency [1] | Potency [2] | Potency [3] | Potency [4] | Potency [5] | Potency [6] | Potency [7] | Potency [8] | Potency [9] | Potency [10] | outcome [11] | Potency [12] | outcome [13] | Potency [14] | Potency [15] | outcome [16] | Potency [17] | Potency [18] | outcome [19]

CCOC(=O)c1cccc(N)c1
inactive: Potency [1] | Potency [2] | Potency [3] | Potency [4] | Potency [5] | Potency [6] | Potency [7] | Potency [8] | Potency [9] | Potency [10] | outcome [11] | Potency [12] | outcome [13] | Potency [14] | Potency [15] | outcome [16] | Potency [17] | Potency [18]
